# Pf growth 48h: inhibits P. falciparum growth in the first generation, 48 h. Potency, µM (doses to about 28.7 µM), most hits filed as inhibitors. P. falciparum luciferase growth in erythrocytes, 48 h. actives 5.9% (n = 310,000)
#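 A one-generation exposure of luciferase-tagged malaria parasites in RPMI 1640/Albumax erythrocyte culture, 37 C and 5% CO2. Inhibition is inferred from decreased luminescence after adding detection reagent.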
# VACV Venus inh: vaccinia inhibition (Venus reporter). Vaccinia virus Venus reporter expression, fluorescence. AID 720580. Potency, µM (highest dose often 36.5 µM), actives largely listed as inhibitors. actives 0.46% (n = 330,000); calls by dose curve; tested in A549 cells; note: nearly all actives have a fitted effect of over 30% in size
# NS1 inh: inhibitors of influenza NS1 protein function | Potency, µM (top dose mostly 46.1 µM) | actives 0.4% (n = 270,000) | AID 2326; calls by dose curve; note: actives are rising curves; nearly all actives have a fitted effect of over 50% in size
#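 Recovery from NS1-induced slow growth read by OD600 in budding yeast switched to galactose assay medium (pH 6.0, -URA) at 1:100 dilution. Compound 23 nl per well; the matching strain lacking NS1 serves as control.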
# HCV inhibitor: blocks hepatitis C virus; Huh7.5.1 HCVcc-Cre infection, luciferase reporter, 44 h; Potency, µM (top dose mostly 41.8 µM), hits mostly inhibitors; actives 3.4% (n = 340,000)
#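 HCVcc-Cre virus at an moi near 0.5 was added right after compound to cells cultured 4 h from seeding (1,000 cells/well). Luciferase activity was determined 44 h later, 15 min after substrate addition at RT.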
# Vaccinia mCherry: inhibitors of vaccinia virus infection (mCherry reporter signal); Vaccinia virus mCherry reporter infection, fluorescence; Potency, µM (top dose mostly 36.5 µM), actives largely listed as inhibitors; actives 0.63% (n = 310,000); calls by dose curve; tested in A549 cells; note: nearly all actives have a fitted effect of over 35% in size
# Pf growth 96h: P. falciparum growth inhibition at 96 hour, primary screen for plastid delayed-death inhibitors | P. falciparum luciferase reporter growth, 96 h | actives 6.9% (n = 320,000) | Potency, µM (top dose mostly 28.7 µM), most hits filed as inhibitors
#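 P. falciparum expressing integrated firefly luciferase grown in erythrocytes (2% hematocrit, 0.05% parasitemia final) with compounds for 96 hours at 37 C, 5% CO2. Growth inhibition read as loss of luminescence after adding luciferase detection reagent.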
# Hits are given with their value; 0 = inactive; ? = inconclusive; - = not tested or not shown; [ ] = another dose, or the depositor's remark. Only some compounds are listed: those with a hit (about 11% of all), similar ones and a draw of the others. Unless noted, calls come from the whole dose curve; as a rule, active = well fitted inhibition curve with a large enough effect; inconclusive = small, poorly fitted or top-dose-only effect, or another doubt; inactive = no such curve, though single readings can be large or run the other way.
SMILES,Pf growth 48h,VACV Venus inh,NS1 inh,HCV inhibitor,Vaccinia mCherry,Pf growth 96h
Cc1cccc(C)c1NC(=O)COC(=O)C1Cc2ccccc2CN1C(=O)c1ccccc1 (stereo not drawn),?,0,0,0,0,0
CCc1nc2sc(C(C)=O)c(N)c2c2c1CCCC2,0,-,0,?,-,0
CCc1ccc(NC(=O)CCC(=O)c2ccc(C)cc2)cc1,0,?,0,0,0,0
Cn1nc(C(F)(F)F)c2cc(C(=O)Nc3ccc(F)c(Cl)c3)sc21,3.3µM,0,0,?,0,2.1µM
O=C(C1=NN[C@@H]2C(=O)N(c3cccc(F)c3)C(=O)[C@H]12)c1cnccn1,0,0,0,0,0,0
Clc1ccc2c(NCc3ccccn3)ccnc2c1,0.66µM,-,0,?,-,0.47µM
Cc1ccc(NC2=C(Cl)C(=O)OC2OC(C)C)cc1 (stereo not drawn),0,0,-,0,0,13µM
COc1ccc(/C=N/Nc2ncnc3scc(-c4ccccc4)c23)cc1OC,-,0,?,?,0,10.4µM
CCc1ccc(N2C(=O)CC(N(CC3CCCO3)C(=O)/C=C/C(=O)O)C2=O)cc1 (stereo not drawn),0,0,0,0,0,0
COc1cc(-c2nc3ccccn3c2N)ccc1O,0,-,0,0,-,1.65µM
COC(=O)CNC(c1ccccc1)c1cc(Br)ccc1NS(=O)(=O)c1ccc(C)cc1 (stereo not drawn),11.7µM,0,?,?,0,0
O=C(Nc1cc(S(=O)(=O)Nc2ccc(Cl)cc2)ccc1O)c1ccc(S(=O)(=O)N2CCCCCC2)cc1,0,0,0,?,?,0
CN(CC(=O)Nc1ccc(Cl)cc1)C(=O)c1sccc1-c1ccccc1,0,-,-,12.6µM,-,?
COCc1c(C(=O)NCC2COc3ccccc3O2)oc2ccccc12 (stereo not drawn),12µM,-,-,0,-,?
CN(C)CCOc1ccc(-c2c(-c3ccccc3)sc3ccccc23)cc1,-,12.6µM,-,?,?,-
CCCN1CCC(N2CCN(c3cccc(C(F)(F)F)c3)CC2)CC1,?,-,0,11µM,-,0
O=C(O)CC(Cc1ccc(Br)cc1)C(=O)O (stereo not drawn),0,0,0,0,0,?
O=C(NCCCCc1ccccc1)Nc1cccc(F)c1,?,0,0,0,0,?
CCCSc1ccc([C@@H]2[C@@H]3C(=O)N(C)C(=O)[C@@H]3[C@]3(C(=O)OC)CCCCN23)cc1OC,13µM,0,-,0,0,?
O=C(Nc1ccc(Cl)c(S(=O)(=O)N2CCOCC2)c1)c1cccs1,-,0,-,0,0,-
CCOc1ccc(-c2c(C)n(-c3ccc(OCC)cc3)c3[n+]2CCCCC3)cc1,0.41µM,0,0,2.5µM,0,?
CCOC(=O)[C@H]1[C@H]2COc3ccc(Cl)cc3[C@@H]2N2C(=O)CN(Cc3ccccc3)C(=O)[C@@]12C,?,0,-,?,0,5.9µM
N=c1c2cn[nH]c2nc(SCC(=O)c2ccc(Br)cc2)n1-c1ccc(Br)cc1,0,0,0,0,0,7.4µM
Cc1ccc2nc(-c3cccs3)c(Nc3ccccc3)n2c1,-,0,-,-,0,-
COc1ccc(/C=N/NS(=O)(=O)c2ccc(C)cc2)cc1OC(=O)c1ccccc1,0,0,0,0,-,0
SMILES,Pf growth 48h,VACV Venus inh,NS1 inh,HCV inhibitor,Vaccinia mCherry,Pf growth 96h
CCC1SC2=NC(C)=C(C(=O)OCC(C)C)C(/C=C/c3ccccc3OC)N2C1=O (stereo not drawn),?,-,0,0,-,12µM
CCN(CC(=O)NC1CCS(=O)(=O)C1)S(=O)(=O)c1ccc(C)c(C)c1 (stereo not drawn),0,0,?,0,0,0
CC(C)C(=O)c1cn(CC(=O)NCc2ccco2)c2ccccc12,0,0,0,0,0,?
Cc1ccc(CN2C(=O)C(Cc3ccccc3)Nc3ncnc(N4CCCCC4)c32)cc1 (stereo not drawn),1.7µM,0,-,?,0,4.7µM
COc1ccccc1[C@@H]1C(c2cccc(Cl)c2)=NN(c2ccccc2)[C@H]1C(=O)N1CCOC1=O,15µM,0,0,0,0,10µM
COc1ccc(C2(C(=O)c3ccccc3)C(=O)c3ccccc3C2=O)cc1,?,-,0,3.5µM,-,0
COc1ccccc1-c1nc(S(=O)(=O)c2ccc(Cl)cc2)c(N2CCCCCC2)o1,-,0,-,-,0,-
Nc1nonc1-n1nnc(C(=O)N/N=C/c2ccc3c(c2)OCO3)c1-c1ccccc1,?,0,0,?,0,?
CN(C)S(=O)(=O)c1ccc(N2CCCC2)c(C(=O)Nc2ccc(F)cc2F)c1,?,0,-,0,0,?
Cc1ccc(C(=O)Nc2nc3c(s2)CCCC3)o1,0,-,0,?,-,13µM
c1ccc(C2CNCCc3ccccc32)cc1 (stereo not drawn),0[0.00184 µM],-,0,0,-,1.65µM
Nc1cccnc1Sc1cccc(Cl)c1,0,-,0,0,-,0
CSc1ccc(Cl)c(C(=O)OCC(=O)NCc2ccco2)c1,0,0,0,0,0,-
[O-][n+]1ccccc1SSc1cccc[n+]1[O-],0.85µM,-,-,-,-,0.48µM
O=C(NC(Cc1c[nH]c2ccccc12)C(=O)Nc1ccc(F)c([N+](=O)[O-])c1)c1cccs1 (stereo not drawn),0,0,0,?,2.5µM,?
CCOC(=O)N(C)c1c(CC)nc2c(OCc3ccc(C(F)(F)F)cc3)cccn12,-,0,-,-,0,-
CCOc1ccccc1CNC(=O)C(C)n1nc(C)c2c(C)n(-c3ccccc3)nc2c1=O (stereo not drawn),0,0,0,6.3µM,0,?
O=C(CSc1nc2nc3c(cc2c(=O)n1-c1ccccc1)CCCC3)Nc1ccccc1,?,0,0,?,0,11.7µM
CCOCCn1c(C)c(C(=O)OCC)c2cc(O)c3ccccc3c21,2.33µM,0,-,0,0,3.7µM
COc1ccccc1N1CCN(C(CNC(=O)c2ccc3c(c2)OCO3)c2cccnc2)CC1 (stereo not drawn),?,?,0,11.2µM,0[1.46 µM],0
CCCCCC1CCC(C(=O)O)CC1 (stereo not drawn),?,-,0,0,-,0
COc1ccc(C2CC(=O)C=C(O)C2)cc1 (stereo not drawn),0,0,?,0,0,0
Cc1ccc(Cl)cc1NC(=S)NCCCSC1CCCCC1,0,0,-,10µM,0,?
COc1ccccc1CNC(=O)CCCN1C(=O)COc2ccc(C)cc21,0,-,0,0,-,9.3µM
COc1ccc(Cn2c(-c3ccc(OC)cc3)nc3c(c(=O)c4ccccc4n3C)c2=O)cc1,11.7µM,-,0,0,-,9.28µM
SMILES,Pf growth 48h,VACV Venus inh,NS1 inh,HCV inhibitor,Vaccinia mCherry,Pf growth 96h
CNC(=S)N/N=C/C1=CCC2CC1C2(C)C (stereo not drawn),5.9µM,0,0,0,0,4.1µM
CN(CC(=O)Nc1ccc(Cl)c(C(F)(F)F)c1)C(=O)C1CCN(C(=O)c2ccc(Cl)cc2)CC1,-,-,-,11µM,-,-
N#CCOc1nc(N2CCCCC2)nc(N2CCCCC2)n1,0,-,0,14µM,-,0
COc1ccc(C(C(=O)NC2CCCC2)N(Cc2ccccc2)C(=O)c2nsc(Cl)c2Cl)cc1 (stereo not drawn),?,?,0,?,0,?
CCc1nc2sc3ccccc3c(=O)c2c(=O)n1CCOC,0,-,0,0,-,0
Cc1cccc(OCC(=O)NCC(=O)N/N=C/c2ccccc2)c1,0,0,0,0,0,0
Cc1ccc(-n2c(-c3ccccc3)n[nH]c2=S)cc1,0,0,0,0,0,0
COC(=O)c1ccc(N2C(=O)c3cc(N4CCOCC4)c([N+](=O)[O-])cc3C2=O)cc1,0,0,0,0,0,0
